PLK1 PBD inh: qHTS for Inhibitors of PLK1-PDB (polo-like kinase 1 - polo-box domain): Primary Screen; Serine/threonine-protein kinase PLK1 (Homo sapiens), P53350; Plk1 PBD binding of FITC phosphopeptide, fluorescence polarization; Potency, µM, inactives show max response, negative = inhibition, most hits filed as inhibitors; 360,000 tested, 2.8% active; AID 720504, 2013; further: potency means the concentration at half of the fitted maximal effect; series mostly up to about 57 µM; on the % scale 0 is the no-effect control and ±100 the full control effect; nearly all actives have a fitted effect of over 65% in size
Vif-APOBEC3F blk: qHTS for Inhibitors of Vif-A3F Interactions: qHTS. HeLa A3F-eYFP + Vif (tagged APOBEC3F with the HIV-1 protein that degrades it), YFP fluorescence increase. Potency, µM (series often up to 46.1 µM), for inactives: at the top dose activity, negative = active. 390,000 tested, 0.2% active. AID 602313, 2012; further: potency means the concentration at half of the fitted maximal effect; % of control where 0% means no effect; nearly all actives have a fitted effect of over 65% in size
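HeLa cells stably expressing Vif plus C-terminally eYFP-tagged A3F were seeded, incubated overnight at 37 deg C, dosed with compound, incubated overnight again at 37 deg C. Yellow fluorescence (Ex 488/Em 500-530) reported blocked Vif-mediated A3F-eYFP degradation.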
TSHR antagonist: Antagonists of the Thyroid Stimulating Hormone Receptor: HTS campaign | TSHR-expressing cells, TSH-stimulated cAMP HTRF, 2 h; active compounds read low | activity change, negative = inhibition, % at 11.5 µM | 330,000 tested, 0.2% active | AID 504810, 2011;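 active means activity change below a set negative limit, meaning inhibition stronger than a set level, cut at about -70% in these data; inconclusive means activity change between two set negative limits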; further: on the % scale 0 is the no-effect control and ±100 the full control effect
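Cell-based HTRF cAMP assay; TSHR cells + compound, TSH EC80 (4nM final), 2 h, 37 deg C. Lysis with anti-cAMP cryptate and cAMP-d2, 30 min RT, read 665/620 nm.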
VDR inh: Inhibitors of the vitamin D receptor (VDR): qHTS; VDR-SRC2-3 peptide fluorescence polarization, 2 h; Potency, µM, inactives show max response, negative = inhibition, hits mostly inhibitors; 400,000 tested, 0.93% active; Vitamin D3 receptor (Homo sapiens), P11473; further: potency means the concentration at half of the fitted maximal effect; on the % scale 0 is the no-effect control and ±100 the full control effect
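The screen uses fluorescence polarization to detect compounds that interfere with recruitment of the SRC2-3 coactivator peptide to VDR; plates are read after 2 h at room temperature.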
Vif-A3G inh: qHTS for Inhibitors of Vif-A3G Interactions: qHTS; DNA dC->dU-editing enzyme APOBEC-3G (Homo sapiens), Q9HC16; HeLa A3G-eYFP + Vif (tagged APOBEC3G with the HIV-1 protein that degrades it), YFP fluorescence, overnight; Potency, µM (series often up to 46.1 µM), inactives show at the top dose activity, negative = active, usual class: inhibitors; 410,000 tested, 0.076% active; AID 602310, 2012; further: potency means the concentration at half of the fitted maximal effect; on the % scale 0 is the no-effect control and ±100 the full control effect; nearly all actives have a fitted effect of over 60% in size
Target sequence (Q9HC16 whole entry, looked up): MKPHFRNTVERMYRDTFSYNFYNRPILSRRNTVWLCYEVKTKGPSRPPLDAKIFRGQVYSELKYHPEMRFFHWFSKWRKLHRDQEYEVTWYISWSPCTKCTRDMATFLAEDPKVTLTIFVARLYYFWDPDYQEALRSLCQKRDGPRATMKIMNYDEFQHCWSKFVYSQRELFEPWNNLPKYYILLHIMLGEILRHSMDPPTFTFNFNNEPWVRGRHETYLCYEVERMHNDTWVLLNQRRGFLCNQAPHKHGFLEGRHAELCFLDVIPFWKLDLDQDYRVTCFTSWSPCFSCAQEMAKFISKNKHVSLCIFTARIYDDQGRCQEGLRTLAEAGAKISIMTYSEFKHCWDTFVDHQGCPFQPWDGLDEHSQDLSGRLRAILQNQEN
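Read-out is eYFP fluorescence (Ex 488/Em 500-530) from Vif-expressing HeLa A3G-eYFP cells; more signal means A3G escaped Vif-mediated degradation. Cells plated overnight, compound pinned in, incubated overnight at 37 deg C.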
* hit, by the source's call; i = inactive; ? = inconclusive; / = no result given; ! = not confirmed by another sample. An excerpt weighted towards active compounds, which were near 3.1% of everything screened. Unless noted, the call rests on the fitted dose curve; in most records, active means well fitted curve in the direction sought with a large enough effect; inconclusive means small, poorly fitted or top-dose-only effect, or another doubt; inactive means no such curve, though single readings can be large; an effect the other way counts as inactive or inconclusive.

SMILES | PLK1 PBD inh | Vif-APOBEC3F blk | TSHR antagonist | VDR inh | Vif-A3G inh
Brc1c(OCCOCCn2cncn2)ccc2ccccc12 | 16.8µM* | 8.8% | 4.8 | -5.9% | -0.4%
COc1cc(OC)c2c(c1C(CCN1CCCC1)c1ccc(N(C)C)cc1)OC(=O)CC2c1ccc(N(C)C)cc1 (configuration not stated) | / | / | / | 3.5% | 4.5%
C(=Nc1cccnc1)c1ccnc2ccccc12 | / | / | / | / | 1.3%
Nc1nc(N2CCN(C/C=C/c3ccccc3)CC2)nc2ccccc12 | 26.7µM* | 0.1% | 6.3 | 1.0% | 0.3%
COc1ccccc1CNC(=O)c1cc2sccc2n1Cc1ccc(F)cc1 | / | 0.1% | / | 89.1µM* | 1.7%
O=C(CSc1nnnn1C1CCCCC1)N1CCOCC1 | 26.7µM* | 0.0% | -0.6 | -5.2% | 2.8%
COc1ccccc1NC(=O)/C(C#N)=C/c1ccncc1 | ? | 1.9% | -13.6 | -28.9% | -0.8%
COc1ccc(CCNC(=O)CSc2ccc(NC(C)=O)cc2)cc1OC | 13.4µM* | -28.2% | -5.5 | -4.3% | -4.6%
O=C(O)c1ccc(-c2nc(-c3ccccc3)cs2)cc1 | -14.2% | -0.8% | 1.1 | 5.9% | -1.9%
COc1ccc(NC(=O)c2ccccc2F)cc1Cl | -6.4% | -8.1% | -5.6 | 2.0% | 0.4%
O=C(Nc1ccc(C(=O)O)cc1)/C(=C\c1ccco1)NC(=O)c1ccc(Br)cc1 | -3.3% | -1.6% | / | / | 1.1%
O=S(=O)(O)c1cccc2cccnc12 | / | / | / | -16.9% | -0.2%
COc1ccccc1NC(=O)/C(C#N)=C/c1cc([N+](=O)[O-])ccc1N1CCCC1 | 10.6µM* | -10.2% | 7.8 | -15.1% | -4.7%
Nc1cc(=O)nc(SCC(=O)Nc2cccc(Cl)c2)n1CCc1ccccc1 | / | -3.6% | / | 4.7% | 1.7%
CCN(CC)c1nc2ccccc2nc1C(C#N)C(=O)NCCc1ccccc1 (configuration not stated) | 13.4µM* | ? | -14.8 | -16.2% | -12.6%
S=C(NCCCc1cnc[nH]1)NCCCN(Cc1ccc(Cl)cc1)c1ccc(Br)cc1 | / | / | / | 3.3% | -10.6%
CCn1ccnc1CN(C)Cc1cn[nH]c1-c1ccc(OC)c(F)c1 | -13.7% | -1.8% | 0.5 | -6.4% | 8.9%
O=C(Nc1cccc(NC(=O)c2ccc3c(c2)OCO3)c1)c1ccccc1 | -2.5% | 1.6% | 6.5 | 1.6% | -2.4%
CN(C)S(=O)(=O)c1cc(NC(=O)CN2CCOCC2)ccc1Cl | 23.8µM* | 5.5% | -0.5 | -18.2% | 0.5%
CCN(CC)c1ccc2cc(-c3nc(-c4cc5ccccc5oc4=O)cs3)c(=O)oc2c1 | 37.0% | i | / | -2.5% | 7.08µM*
OC[C@@H]1O[C@@H](Oc2ccc(O)cc2)[C@H](O)[C@@H](O)[C@@H]1O | / | / | / | 4.1% | /
CC[N+]1(C)CCC(=C2c3ccccc3CC(=O)c3sccc32)CC1 (configuration not stated) | -6.5% | 2.4% | 2.8 | 7.6% | -1.5%
COc1ccccc1NS(=O)(=O)c1cc(NC(=O)C2CCCC2)ccc1N1CCOCC1 | 15µM* | 2.7% | -4.0 | ? | -1.3%
O=C(O)Cc1ccc(Oc2ncc(C(F)(F)F)cc2Cl)cc1 | -6.3% | 6.4% | 10.7 | 12.5% | -0.9%
COc1cc(C(=O)OCc2cc(=O)oc3c(C)c(C)ccc23)ccc1OC(F)F | 23.8µM* | -2.1% | -9.0 | ? | -0.1%
CC(=O)c1cccc(NC(=O)c2ccc3c(c2)OCO3)c1 | 23.8µM* | 8.5% | 4.3 | 79.4µM* | 1.7%
Cc1cc(=O)[nH]c2nnc(SCC(=O)Nc3ccc(OC(F)(F)F)cc3)n12 | / | 3.1% | / | 6.9% | 1.4%
CC12CCC(C)(c3nc4ccccc4nc31)C2(C)C | 29.9µM* | 6.2% | 2.8 | 0.8% | -3.7%
O=C(OCc1cnc(Cl)s1)c1c(F)cccc1F | 23.8µM* | -3.2% | 2.4 | -28.0% | 10.4%

Assay outcomes from PubChem.
